Screening data: PubChem BioAssay, University of Kansas High Throughput Screening Laboratory
Pf apPOL block: Pf-apPOL inhibitors, biochemical, fluorescence; Plasmodium falciparum apicoplast DNA polymerase (apPOL); Recombinant Pf-apPOL, molecular beacon fluorescence, 1.5 h; inhibition, % at 10 µM; 0.25% of 210,000 active
mHTT CaM bind: mutant huntingtin-calmodulin interaction inhibitors – biochemical, AlphaScreen, primary screen; P42858; AID 1671202, 2021; inhibition, % at 15 µM; AlphaScreen His-mHTT/GST-CaM binding, luminescence; 3.6% of 190,000 active
Target sequence (P42858 whole entry, looked up, change not shown): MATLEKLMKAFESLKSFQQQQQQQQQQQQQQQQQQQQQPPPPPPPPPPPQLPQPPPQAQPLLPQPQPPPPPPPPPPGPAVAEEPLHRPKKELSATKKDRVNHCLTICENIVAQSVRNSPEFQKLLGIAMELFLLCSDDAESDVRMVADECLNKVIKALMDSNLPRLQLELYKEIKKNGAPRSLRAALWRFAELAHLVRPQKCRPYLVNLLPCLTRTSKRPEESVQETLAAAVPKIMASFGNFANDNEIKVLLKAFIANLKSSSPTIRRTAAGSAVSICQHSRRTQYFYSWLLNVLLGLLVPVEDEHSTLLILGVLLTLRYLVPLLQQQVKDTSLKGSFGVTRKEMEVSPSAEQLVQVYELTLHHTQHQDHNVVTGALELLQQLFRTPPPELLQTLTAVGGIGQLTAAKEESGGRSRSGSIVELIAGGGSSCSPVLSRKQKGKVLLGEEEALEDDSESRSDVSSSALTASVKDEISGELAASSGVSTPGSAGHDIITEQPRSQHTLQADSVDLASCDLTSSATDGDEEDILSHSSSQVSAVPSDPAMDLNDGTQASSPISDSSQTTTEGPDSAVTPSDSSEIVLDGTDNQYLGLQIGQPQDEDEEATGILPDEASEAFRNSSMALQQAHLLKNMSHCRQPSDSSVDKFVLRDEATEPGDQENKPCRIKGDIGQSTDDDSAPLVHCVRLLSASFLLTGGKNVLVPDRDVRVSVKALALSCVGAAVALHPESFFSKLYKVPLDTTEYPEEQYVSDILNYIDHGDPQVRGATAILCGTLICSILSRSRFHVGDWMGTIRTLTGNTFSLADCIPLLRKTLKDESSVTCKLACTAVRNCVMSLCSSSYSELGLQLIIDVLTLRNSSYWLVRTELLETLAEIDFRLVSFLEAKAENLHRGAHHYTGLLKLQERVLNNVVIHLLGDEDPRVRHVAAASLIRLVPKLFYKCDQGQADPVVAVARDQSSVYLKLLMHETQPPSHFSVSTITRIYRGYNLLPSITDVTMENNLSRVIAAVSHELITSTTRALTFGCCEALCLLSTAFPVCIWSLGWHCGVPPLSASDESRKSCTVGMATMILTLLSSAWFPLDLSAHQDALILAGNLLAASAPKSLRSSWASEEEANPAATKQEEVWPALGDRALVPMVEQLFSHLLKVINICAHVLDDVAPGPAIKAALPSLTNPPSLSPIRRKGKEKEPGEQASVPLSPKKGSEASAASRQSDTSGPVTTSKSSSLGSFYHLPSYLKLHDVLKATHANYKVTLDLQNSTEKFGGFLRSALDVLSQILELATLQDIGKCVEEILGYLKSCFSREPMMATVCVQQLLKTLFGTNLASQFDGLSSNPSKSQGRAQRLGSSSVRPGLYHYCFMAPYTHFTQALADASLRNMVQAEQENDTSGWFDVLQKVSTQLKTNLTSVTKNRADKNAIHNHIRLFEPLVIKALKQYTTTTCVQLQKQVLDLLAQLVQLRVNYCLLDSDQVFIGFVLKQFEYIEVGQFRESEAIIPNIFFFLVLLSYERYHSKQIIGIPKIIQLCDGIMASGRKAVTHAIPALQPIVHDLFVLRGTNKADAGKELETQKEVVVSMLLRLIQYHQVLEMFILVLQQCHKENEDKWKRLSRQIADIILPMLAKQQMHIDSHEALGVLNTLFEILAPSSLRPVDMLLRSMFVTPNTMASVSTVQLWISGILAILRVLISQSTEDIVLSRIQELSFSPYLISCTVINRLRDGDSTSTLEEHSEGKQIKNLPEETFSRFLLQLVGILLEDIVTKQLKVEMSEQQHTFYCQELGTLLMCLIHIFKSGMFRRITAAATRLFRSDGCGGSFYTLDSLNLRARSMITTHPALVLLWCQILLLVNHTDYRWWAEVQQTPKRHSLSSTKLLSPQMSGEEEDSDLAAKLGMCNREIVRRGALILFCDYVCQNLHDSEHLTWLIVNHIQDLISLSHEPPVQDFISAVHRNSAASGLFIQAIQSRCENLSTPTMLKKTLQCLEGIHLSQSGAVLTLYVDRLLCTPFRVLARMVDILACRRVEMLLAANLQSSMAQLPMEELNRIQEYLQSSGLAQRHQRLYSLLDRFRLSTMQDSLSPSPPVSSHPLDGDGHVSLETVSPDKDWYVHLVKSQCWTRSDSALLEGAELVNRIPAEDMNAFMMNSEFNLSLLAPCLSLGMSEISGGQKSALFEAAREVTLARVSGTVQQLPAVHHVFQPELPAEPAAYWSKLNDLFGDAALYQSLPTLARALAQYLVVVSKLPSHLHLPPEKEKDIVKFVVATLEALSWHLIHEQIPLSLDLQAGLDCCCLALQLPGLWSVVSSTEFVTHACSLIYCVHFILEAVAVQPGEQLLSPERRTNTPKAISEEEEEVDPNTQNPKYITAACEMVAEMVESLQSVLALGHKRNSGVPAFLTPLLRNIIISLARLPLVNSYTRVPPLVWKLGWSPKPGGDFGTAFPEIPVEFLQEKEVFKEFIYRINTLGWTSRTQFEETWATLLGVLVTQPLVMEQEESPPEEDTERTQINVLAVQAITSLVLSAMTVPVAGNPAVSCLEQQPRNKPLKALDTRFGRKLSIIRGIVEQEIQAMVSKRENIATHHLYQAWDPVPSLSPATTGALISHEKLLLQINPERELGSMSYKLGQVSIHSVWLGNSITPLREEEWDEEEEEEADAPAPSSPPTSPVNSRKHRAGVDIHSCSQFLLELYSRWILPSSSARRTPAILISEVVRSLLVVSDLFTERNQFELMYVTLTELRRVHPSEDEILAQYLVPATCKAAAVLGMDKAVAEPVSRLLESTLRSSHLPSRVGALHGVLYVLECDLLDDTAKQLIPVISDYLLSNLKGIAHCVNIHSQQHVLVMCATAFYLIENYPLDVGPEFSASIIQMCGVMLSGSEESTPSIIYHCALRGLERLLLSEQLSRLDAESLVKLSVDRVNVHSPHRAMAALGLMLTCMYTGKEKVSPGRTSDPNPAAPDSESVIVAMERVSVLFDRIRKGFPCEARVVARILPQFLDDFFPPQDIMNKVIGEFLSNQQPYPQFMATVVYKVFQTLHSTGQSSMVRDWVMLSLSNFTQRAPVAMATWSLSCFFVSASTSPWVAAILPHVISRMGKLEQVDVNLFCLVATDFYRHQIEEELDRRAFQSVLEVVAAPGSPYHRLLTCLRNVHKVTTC
Numbers stand for hits; n = inactive; x = not tested or not shown. A selection: hits, their analogues and other compounds. The true share with any hit is near 3.6%. Cut-off read from the data, not from the text of the source: active = inhibition above about 50%; inactive = the rest.

SMILES	Pf apPOL block	mHTT CaM bind
Cc1ccc(NC(=O)Cn2[nH]c3c(cnc4ccc(F)cc43)c2=O)cc1C	n	n
COC(=O)C1CN(CCc2ccccc2)CCS(=O)(=O)N1Cc1ccc(OC)cc1 (configuration not stated)	n	n
COc1ccc(/C=C2\C=C(c3ccccc3)N(c3ccc(C(=O)O)cc3)C2=O)cc1	n	n
CC(=O)n1cc(/C=C2/N=C(c3ccccc3)OC2=O)c2ccccc21	n	n
Oc1ccc(Cl)cc1Sc1cc(Cl)ccc1O	x	98
COc1ccc(NC(=O)N2CCC3(C2)C(=O)Nc2ccccc23)c(OC)c1 (configuration not stated)	n	n
Nc1cc2c(cc1[N+](=O)[O-])OCO2	n	n
CCOc1cc(C2Nc3ccccc3NC3=C2C(=O)CC(C)(C)C3)cc(Cl)c1O (configuration not stated)	n	n
O=C(C=Cc1ccccc1)N1CCC(CSC2=NCCS2)CC1	n	n
Cc1cccc(NC(c2ccncc2)c2ccc3cccnc3c2O)n1 (configuration not stated)	n	100
COc1ccc(NC(=O)c2ccc(-c3ccc(Cl)cc3)o2)cc1OC	n	59.4
COc1cc(/C=C2\NC(=O)N(Cc3ccc(Br)cc3)C2=O)cc2c1OCO2	n	n
O=C1OC(c2ccc(Cl)cc2Cl)=N/C1=C\c1ccccc1[N+](=O)[O-]	n	n
O=c1oc2c(-c3ccc(Br)cc3)cc(O)cc2s1	n	n
Cn1nccc1C(=O)N1CCC(CCOc2ccccc2)CC1	n	n
Cc1ccc(C)c(NS(=O)(=O)c2cn(C)c3ncccc23)c1	91.2	54.6
O=C(CCc1cc2ccccc2[nH]c1=O)N1CCSCC1	n	100.2
O=C(Nc1cccc(Cl)c1)Nc1cccc2cccnc12	n	n
CSc1nnc2c(n1)OC(c1ccc(Br)s1)Nc1ccccc1-2 (configuration not stated)	n	57
Cc1ccc(Nc2nc(-c3ccncc3)cs2)cc1	n	n
COc1cc2c(cc1OC)C(COc1ccc(F)cc1)N(C(=O)Cc1ccc(F)cc1)CC2 (configuration not stated)	n	61.0
O=C(Nc1ccc(Cl)c(Cl)c1)c1cc(S(=O)(=O)NC2CCCCC2)ccc1F	n	78.0
CCOc1cccc(C2NC(CC(C)C)(C(=O)O)C3C(=O)N(Cc4ccccc4)C(=O)C23)c1O (configuration not stated)	n	n
Cn1c(SCC(=O)c2ccc(O)cc2)nnc1-c1ccco1	n	n
CC(C)(C)c1ccc(OCC(O)CN2CCN(CCO)CC2)cc1 (configuration not stated)	n	n
SMILES	Pf apPOL block	mHTT CaM bind
O=C1C=CC(=NS(=O)(=O)c2ccc(Br)cc2)C=C1	n	n
O=[N+]([O-])c1ccc(C2Nc3ccc(Cl)cc3C(c3ccccc3)O2)cc1 (configuration not stated)	n	82
CSc1cccc2sc(N(CC3CCCO3)C(=O)c3ccc4c(c3)OCCO4)nc12 (configuration not stated)	n	n
CCSc1nnc2c(n1)OC(c1ccc(O)c(Cl)c1)Nc1ccccc1-2 (configuration not stated)	n	n
COc1ccccc1C=C1Oc2cc(OCC(=O)OC(C)C)ccc2C1=O	n	n
COc1cccc(/C=C2\NC(=O)NC2=O)c1OCCCOc1ccc(Cl)c(C)c1	n	n
COc1ccc(OC)c(N=c2oc3c(C)ncc(CO)c3cc2C(=O)Nc2ccccc2C)c1	n	n
O=C(CSc1nnc(-c2ccco2)c(-c2ccco2)n1)Nc1nc2ccccc2s1	n	n
CCOCCCN1COc2ccc3c(=O)c(-c4ccccc4)coc3c2C1	n	n
COc1cc(C2CC(=O)n3nc(-c4ccccc4)nc3S2)cc(OC)c1OC (configuration not stated)	n	n
CC1C(c2ccc3ccccc3n2)=CNc2ccccc21 (configuration not stated)	n	91
Cc1cc(C)c(C)c(S(=O)(=O)N2CCC(c3noc(-c4ccccc4)n3)CC2)c1C	n	n
Cn1ccc2c(-c3ccc(F)cc3)cc3c(c21)C1CCC3O1 (configuration not stated)	n	n
CCc1onc(C)c1C1CCCN1Cc1cccc(F)c1 (configuration not stated)	n	n
O=C1NC(=O)/C(=C/c2cc(Cl)cc(Cl)c2O)S1	n	86
COc1ccc(Nc2c(Cl)cc(OC)cc2Cl)cc1	n	x
Cc1ccc(S(=O)(=O)N2CCC(=O)N(CCOCc3cccc(C(F)(F)F)c3)CC2)cc1	n	n
COc1cc(Br)c(CNc2cc(C)ccc2C)cc1OC	n	n
COc1ccc(CNc2cc([N+](=O)[O-])ccc2OC)cc1	n	n
N#Cc1ccc(C(=O)Nc2cccnc2N2CCCC2)cc1	n	n
Cc1cc(-n2nnc(C(=O)O)c2-c2ccccn2)ccc1F	n	n
Cc1cc2c(c(C)c1Cl)C(c1ccc3c(c1)OCO3)CC(O)(c1ccccc1)O2 (configuration not stated)	n	86
Nc1cccc(Oc2c(F)c(F)c(Oc3cccc(N)c3)c(F)c2F)c1	n	n
COc1ccc(NC(=O)N2CCc3nc4cc(-c5ccccc5)[nH]n4c(=O)c3C2)c(OC)c1	n	n
O=S(=O)(Nc1ccc(F)cc1)c1ccccc1	n	n
SMILES	Pf apPOL block	mHTT CaM bind
Cc1ccc(NC(=O)Cc2ccccc2)c(C)c1	n	n
CCN1CCN(c2ncc3c(n2)CCN(Cc2ccc(Br)cc2)C3)CC1	n	76
O=[N+]([O-])c1ccc(Sc2cccc3cccnc23)c2ncccc12	n	n
Oc1ccc(C2CC3CCC2C3)cc1O (configuration not stated)	n	53.5
CSC1=N/C(=C\c2ccc(N(C)C)cc2)C(=O)S1	n	n
CC(=O)N1CCc2cc(N3CC(C(=O)NCc4ccc(F)cc4Cl)CC3=O)ccc21 (configuration not stated)	n	n
CSc1ccc(CN2CCN(c3cnn4cnnc4c3)CC2)cc1	n	n
COc1cccc(C2=NN3C(C2)c2cccc(OC)c2OC32CCCCC2)c1 (configuration not stated)	n	52
CCc1ccc(N(CC(=O)N2CCN(c3ccccc3)CC2)S(=O)(=O)c2ccccc2)cc1	n	54
COc1ccc(NC(=O)N2CCC3(CC2)Nc2cc(F)ccc2-n2cccc23)cc1	n	66
Cc1ccnc(Nc2nc(-c3ccc(O)c(O)c3)cs2)c1	n	92.0
N#CC1=C(N)N=C(SCC(=O)Nc2ccccc2)C(C(N)=O)C12CCCCC2 (configuration not stated)	n	n
Cc1ccc(NC(=O)Cc2nc(-c3ccccn3)n[nH]2)c(C)c1	n	86
CSc1nc(N)nc(SCc2ccc(Cl)c(Cl)c2)c1C#N	n	74
COc1cc(/C=C2/C(=O)ON=C2C)ccc1OCc1ccc(C)cc1	n	70.0
Cn1nc(COCc2ccccc2)c2c1CCN(S(=O)(=O)c1ccc(F)cc1)C2	n	n
Cn1nc(COCc2ccccc2)c2c1CCN(C(=O)COc1ccccc1)C2	n	n
Cc1ccc(S(=O)(=O)N2CCN(C(=O)c3ccccc3)C2c2ccc(N(C)C)cc2)cc1 (configuration not stated)	n	56.0
CN(C)c1ccc(C(CNC(=O)c2ccccc2[N+](=O)[O-])N2CCc3ccccc3C2)cc1 (configuration not stated)	n	66
COc1ccc(C(C#N)N2N=C(c3ccccc3)CC2c2ccccc2)cc1OC (configuration not stated)	n	79.0
CCCn1cc2c3c(cccc31)CN(C(=O)c1ccccc1)CC2	n	70
C=C(C)COc1ccc2c(=O)c(Oc3cccc(OC)c3)c(C)oc2c1	n	n
